Source: PubChem BioAssay (National Center for Advancing Translational Sciences (NCATS))
KB-V1 cytotox = qHTS assay for MDR1-selective chemotherapeutics: Primary screen using the drug-selected MDR subline cells KB-V1; 400,000 compounds, 3.4% hits; Potency, µM (titrated, usually from 46.1 µM), actives largely listed as cytotoxic; KB-V1 MDR cells viability, CellTiter-Glo, 72 h; note: % is set by controls: 0 for no effect and ±100 for the full control effect; nearly all actives have a fitted effect of over 60% in size
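In this primary screen, KB-V1 cells overexpressing P-gp are incubated with library compounds (lowest to highest concentration) for 72 h at 37 degrees C before a luminescent ATP viability read.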
MCF10A rerep = A quantitative high throughput screen for small molecules that induce DNA re-replication in MCF 10a normal breast cells | MCF 10A DNA re-replication, Hoechst nuclear intensity, 48 h | Potency, µM (doses to about 46.1 µM), without a hit: at the highest dose activity, positive = re-replication, most hits filed as activators | 350,000 compounds, 2.9% hits | AID 624296, 2012; note: % of control where 0% means no effect; nearly all actives have a fitted effect of over 50% in size
SW480 rereplic = A quantitative high throughput screen for small molecules that induce DNA re-replication in SW480 colon adenocarcinoma cells; SW480 DNA re-replication, Hoechst DNA content imaging, 48 h; Potency, µM (highest dose often 46.1 µM), for the others: at the top dose re-replication activation, hits mostly activators; 340,000 compounds, 1.8% hits; AID 624297, 2012; note: % of control where 0% means no effect; nearly all actives have a fitted effect of over 55% in size
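Treated cells incubate 48 hr (37 C, 5% CO2), are stained 40 min with Hoechst, and nuclear fluorescence is enumerated; a rise in nuclei with high DNA signal marks re-replication.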
KB-3-1 cytotox = qHTS assay for MDR1-selective chemotherapeutics: Primary screen using the parental adenocarcinoma cell KB-3-1 | KB-3-1 viability, CellTiter-Glo ATP luminescence, 72 h | Potency, µM (doses to about 46.1 µM), usual class: cytotoxic | 400,000 compounds, 1.4% hits; note: % is set by controls: 0 for no effect and ±100 for the full control effect; nearly all actives have a fitted effect of over 60% in size
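72 h, 37 °C compound treatment of KB-3-1 parental cells; CellTiter-Glo added, 10 min, luminescence read. Data corrected against DMSO-only plates and normalized before curve fitting.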
RORgamma inh = qHTS for inhibitors of ROR gamma transcriptional activity; Potency, µM (series often up to 53.6 µM), inactives show at the highest dose activity change, negative = inhibition, actives largely listed as inhibitors; AID 2551, 2010; 310,000 compounds, 5.4% hits; Nuclear receptor ROR-gamma (Mus musculus), P51450; Drosophila S2 Gal4-RORgamma UAS-luciferase reporter, 20 h; note: % is set by controls: 0 for no effect and ±100 for the full control effect; nearly all actives have a fitted effect of over 60% in size
Target sequence (P51450 whole entry, looked up, the tested form may be a part): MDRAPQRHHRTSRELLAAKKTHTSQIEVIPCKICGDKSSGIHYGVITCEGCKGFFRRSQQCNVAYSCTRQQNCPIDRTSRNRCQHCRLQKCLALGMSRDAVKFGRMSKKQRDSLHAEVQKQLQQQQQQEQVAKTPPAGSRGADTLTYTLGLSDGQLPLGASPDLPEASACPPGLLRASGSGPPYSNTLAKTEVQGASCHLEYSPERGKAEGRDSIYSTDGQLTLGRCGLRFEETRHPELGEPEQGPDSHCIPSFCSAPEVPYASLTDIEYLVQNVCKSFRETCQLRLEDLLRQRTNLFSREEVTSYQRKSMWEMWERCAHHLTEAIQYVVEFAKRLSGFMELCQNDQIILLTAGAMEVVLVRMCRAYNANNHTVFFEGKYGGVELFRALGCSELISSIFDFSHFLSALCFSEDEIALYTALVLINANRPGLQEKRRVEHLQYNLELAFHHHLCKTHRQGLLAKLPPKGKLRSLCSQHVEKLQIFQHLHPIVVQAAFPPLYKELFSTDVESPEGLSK
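In this cell-based reporter format, copper sulfate (700 uM final) drives Gal4–ROR gamma fusion expression from a metallothionein promoter in Drosophila Schneider cells; compounds preincubated 1 hr, reporter read after 20 hr at ambient temperature.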
Gal4-VP16 FLuc = VP16 counterscreen qHTS for inhibitors of ROR gamma transcriptional activity | Drosophila S2 Gal4-VP16 UAS-luciferase, luminescence, 20 h | Potency, µM (doses to about 53.6 µM), for the others: at the highest dose activity, negative = inhibition, actives largely listed as inhibitors | 310,000 compounds, 3.5% hits;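 note: Gal4-VP16 expression switched on by copper sulfate through the metallothionein promoter; % is set by controls: 0 for no effect and ±100 for the full control effect; nearly all actives have a fitted effect of over 50% in size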
An asterisk follows results filed as active; i = inactive; ? = inconclusive; · = not tested or not shown; [ ] = another dose, or the depositor's remark. Hits are enriched below; roughly 10% of the tested compounds scored in any of these assays. Calls come from the whole dose curve; as a rule, active = well fitted curve in the direction sought with a large enough effect; inconclusive = small, poorly fitted or top-dose-only effect, or another doubt; inactive = no such curve, though single readings can be large; an effect the other way counts as inactive or inconclusive. Potency is the fitted concentration of half-maximal effect.

SMILES	KB-V1 cytotox	MCF10A rerep	SW480 rereplic	KB-3-1 cytotox	RORgamma inh	Gal4-VP16 FLuc
CSC1=NC(C)(C)C=C(/C=C/c2ccc(Cl)cc2Cl)N1	i	?	14.6µM*	?	?	-14.9%
COc1ccccc1N1CCN(/N=C/c2cc([N+](=O)[O-])ccc2Cl)CC1	i	0.581µM*	-79.4%	i	74.4%	-8.4%
CCOc1ccccc1NC(=O)c1ccccc1N(C)S(=O)(=O)c1ccc(C)cc1	11.6µM*	6.2%	0.6%	?	·	·
COc1cccc(/C=N/NC(=O)CCn2cnc3ccccc32)c1	i	?	3.66µM*	i	-29.4%	-11.1%
COc1ccc(OC)c(CN2C(=O)c3ccccc3C2c2nnnn2C2CCCC2)c1 (stereo not drawn)	i	·	·	i	·	·
O=S(=O)(c1ccc(N2CCOCC2)c(Cl)c1)N1CCOCC1	i	?	4.5%	i	?	27.4%
COc1ccccc1NC(=S)NC1CC2CCC1C2 (stereo not drawn)	i	6.2%	-2.7%	?	2.24µM*	15.8µM*
C=CCNC(=S)NN(c1ccccc1)c1ccccc1	?	-45.5%	?	i	2µM*	6.31µM*
N#C/C(=C/c1ccccc1)C(=O)NCc1ccccc1	i	?	7.9%	i	?	-25.7%
CCOC(=O)c1c(C)[nH]c(C)c1S(=O)(=O)NCCN1CCN(c2cc(Cl)ccc2C)CC1	?	0.1%	-5.7%	16.4µM*	21.3%	-9.4%
CCOC(=O)/C(=N\Nc1ccc(Cl)cc1)c1csc(Nc2ccccc2)n1	i	3.98µM*	?	i	-2.7%	-10.6%
Cc1ccc(C)c2[nH]c(=O)c(C(c3nnnn3C(C)(C)C)N3CC=C(c4ccc(F)cc4)CC3)cc12 (stereo not drawn)	?	?	0.164µM*	i	6.8%[10 µM]	-10.4%
Cn1c(=O)n(Cc2ccccc2)c(=O)c2c1nc1n2CCCN1CCc1ccccc1	2.31µM*	?	4.1%	i	13.2%	3.0%
COc1ccc(S(=O)(=O)N2CCOC23CCN(S(C)(=O)=O)CC3)cc1	i	14.0%	5.17µM*	i	·	·
O=C(Cn1c(=O)oc2cc(S(=O)(=O)N3CCCCCC3)ccc21)Nc1cccc(C(F)(F)F)c1	i	·	·	i	·	·
CC1CCc2c(sc(NC(=O)c3cccs3)c2C(=O)O)C1 (stereo not drawn)	i	?	-8.5%	10.3µM*	31.4%	?
Cc1cc(S(=O)(=O)N2CCN(c3ccc(F)cc3)CC2)ccc1-n1cnnn1	i	-11.7%	-95.8%	i	40.0%	-11.2%
CCc1ccc(S(=O)(=O)c2nnn3c2nc(NCc2cccs2)c2sccc23)cc1	i	·	·	i	·	·
CC(C)(C)OC(=O)N1CCC(c2c(C(=O)NCCN3CCC(Cc4ccccc4)CC3)cnn2-c2ccccc2)CC1	?	·	·	i	·	·
COc1ccccc1-c1nnc(NC(=O)CSc2nncn2C)s1	i	-2.0%	1.5%	i	8.91µM*	?
CC1COC(=O)O1 (stereo not drawn)	·	·	·	·	-0.4%	-5.7%
C/C(=N/Nc1nc(-c2ccccc2F)nc2ccccc12)c1ccccc1O	i	-0.2%	0.8%	?	3.16µM*	7.94µM*
COCCCNC1=C(C#N)C(=O)NC(c2cccs2)S1 (stereo not drawn)	i	·	·	i	·	·
CC(=O)Nc1ccc(C(=O)Nc2cccc(S(=O)(=O)N(C)c3ccccc3)c2)cc1	i	4.9%	-23.1%	i	·	·
CCNc1ncc2nc(-c3ccccc3)c(=O)n(Cc3cccs3)c2n1	·	·	·	·	-10.5%	-9.2%
SMILES	KB-V1 cytotox	MCF10A rerep	SW480 rereplic	KB-3-1 cytotox	RORgamma inh	Gal4-VP16 FLuc
O=C(Nc1cc(Cl)cc(Cl)c1)c1ccc(Cn2c(=O)[nH]c3ccsc3c2=O)cc1	i	23.1µM*	8.2%	16.4µM*	?	?
COc1ccccc1N(CC(=O)N1CCCCCC1)S(C)(=O)=O	i	0.326µM*	?	i	3.5%	-7.0%
COc1ccccc1CNC(=O)C1CCN(C2=NS(=O)(=O)C(c3ccc(C)c(C)c3)=C2C)CC1	i	·	·	i	·	·
Cc1cc2c(sc3c(C)ccc(C)c32)c(C)n1	?	?	-35.7%	i	17.8µM*	-6.2%
CCCCN(C)S(=O)(=O)c1ccc(C(=O)Nc2nnc(-c3ccco3)o2)cc1	?	?	13µM*	?	0.398µM*	0.708µM*
CC(C)CN1CCCC2(CCN(C(=O)c3cnccn3)CC2)C1	·	·	·	·	-16.8%	-10.0%
COC(=O)[C@]12CCCCC=C1N(CCc1ccc(OC)c(OC)c1)C(=O)[C@H](CC(=O)NCCCCc1ccccc1)C2	?	·	·	i	·	·
O=C(N/N=C/c1ccc[nH]1)c1cc2ccccc2cc1O	i	11.7%	?	?	1.12µM*	?
CC(C)(C)c1ccc(-n2ncc3c2CCCC3NC(=O)CCN2CCCCC2=O)cc1 (stereo not drawn)	?	?	-21.5%	?	?	?
O=C(O)C(=O)/C(=C\c1cccc2ccccc12)c1ccc2ccccc2n1	?	15.8µM*	?	?	0.0%	-13.5%
N#CCCn1c(=O)cnc2cnc(Nc3ccccc3)nc21	·	·	·	·	?	-7.4%
O=P(O)(O)C(O)(Cn1ccnc1)P(=O)(O)O	·	0.7%	0.0%	·	4.7%	-1.4%
Cc1oc2ncn(CC(C)C)c(=O)c2c1C(=O)N(CCN(C)C)Cc1ccccc1	i	·	·	i	·	·
CCCNC(=O)CSc1nc2ccccc2nc1Cc1ccc(Cl)cc1	i	·	·	i	·	·
Cc1cc(S(=O)(=O)N2CCC(N3CCCCC3)CC2)ccc1-n1cnnn1	i	0.3%	1.0%	i	-23.2%	-10.8%
